PostGolgi ctrl = inhibits growth of the yeast control strain; actives 5% (n = 98,000); efflux-deficient yeast background strain, growth absorbance A615, 16 h; inhibition, % at 10 µM
CYP2C9 inhib = inhibitors of human CYP2C9; P11712; CYP2C9 Supersomes, luciferin-H conversion, luminescence; inhibition, % at 5 µM; actives 20% (n = 96,000); AID 777;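 active = blocking of liver enzyme CYP2C9 beyond about 50% at 5 µM, limit read from the data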
CYP2C19 act = increases human CYP2C19 enzyme activity; P33261; recombinant CYP2C19, luciferin-H EGE luminescence; active compounds read high; 0 = fully inhibited enzyme, 1 = untreated enzyme; activation factor at 5 µM; 96,000 tested, under 10 active; AID 1025;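 active = activation factor of at least 2 at 5 µM in the primary screen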;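 also: 0 = wells with 2.5 mM tranylcypromine and 1 = vehicle-only wells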
Target sequence (P33261 whole entry, looked up): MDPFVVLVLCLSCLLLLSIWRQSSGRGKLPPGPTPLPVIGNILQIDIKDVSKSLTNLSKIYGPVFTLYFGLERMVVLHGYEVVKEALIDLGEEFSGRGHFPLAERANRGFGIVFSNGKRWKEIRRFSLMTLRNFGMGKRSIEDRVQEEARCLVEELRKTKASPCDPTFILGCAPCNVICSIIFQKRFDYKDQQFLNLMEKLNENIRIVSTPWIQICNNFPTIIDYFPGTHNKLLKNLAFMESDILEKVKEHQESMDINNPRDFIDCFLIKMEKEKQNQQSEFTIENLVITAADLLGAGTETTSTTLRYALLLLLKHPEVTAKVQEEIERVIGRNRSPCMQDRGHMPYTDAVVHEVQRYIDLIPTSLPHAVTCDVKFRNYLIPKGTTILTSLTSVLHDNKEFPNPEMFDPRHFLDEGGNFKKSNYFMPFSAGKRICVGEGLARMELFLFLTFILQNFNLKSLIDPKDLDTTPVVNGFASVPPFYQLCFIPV
PostGolgi yeast = growth inhibition of a yeast mutant, post-Golgi transport screen; post-Golgi transport phenotypic cell assay; inhibition, % at 10 µM; actives 0.9% (n = 98,000); AID 739;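 also: yeast cells grown in 1536-well plates; yeast grown about 18 h at 30C before absorbance read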
CYP2C9 activ = activators of human CYP2C9; P11712; recombinant CYP2C9, luciferin-H conversion, luminescence; active compounds read high; factor 1 = untreated enzyme, 0 = blocked; activation factor at 5 µM; actives 1.4% (n = 96,000); AID 1024;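 active = activation factor of 2 or more for CYP2C9 at a 5 µM dose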;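 also: 0 = sulfaphenazole-blocked wells and 1 = vehicle-only wells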
CYP2C19 inh = blocks human cytochrome P450 2C19; P33261; CYP2C19 Supersomes, luciferin-H EGE luminescence, 30 min; inhibition, % at 5 µM; actives 21% (n = 96,000); AID 778;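 active = CYP2C19 inhibition above a set limit at 5 µM in the primary screen, cut at about 50% in these data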;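 also: plate controls were negative control wells for no effect and 2.5 mM tranylcypromine positive control for full effect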
An asterisk follows results filed as active. Most compounds without a hit are left out; they make up all but 32% or so of the library. Rule as the data show it, unless noted: active = inhibition above about 30%; inactive = the rest.

For COc1cc(OC)c(C2=NOC(C(=O)NCCc3ccccc3)C2)cc1Cl (centres undefined) the results were PostGolgi ctrl 15, CYP2C9 inhib -28, CYP2C19 act 0.4, PostGolgi yeast -3, CYP2C9 activ 1.3 and CYP2C19 inh 62*.
For Cc1ccc(S(=O)(=O)N[C@H](C(=O)N2CCC3(O)CCCCC3C2)c2ccccc2)cc1 (some centres undefined) the results were PostGolgi ctrl 5, CYP2C9 inhib 11, CYP2C19 act 0.8, PostGolgi yeast -2, CYP2C9 activ 0.9 and CYP2C19 inh 24.
`CC(=O)Nc1ccc(S(=O)(=O)N2CCC(NC(C)=O)(c3cccc(F)c3)CC2)cc1` gave CYP2C9 inhib 75*, CYP2C19 act 0.1, CYP2C9 activ 0.3 and CYP2C19 inh 93*.
COc1ccc(S(=O)(=O)Nc2nc3ccccc3s2)cc1 was read as PostGolgi ctrl 10, CYP2C9 inhib 50*, CYP2C19 act 0.9, PostGolgi yeast -5, CYP2C9 activ 0.5 and CYP2C19 inh 8.
`CCCn1nnnc1NC(=O)CSc1ccc(Cl)cc1` gave PostGolgi ctrl 3, CYP2C9 inhib 66*, CYP2C19 act 0.2, PostGolgi yeast 1, CYP2C9 activ 0.3 and CYP2C19 inh 82*.
CCC1CCCCN1S(=O)(=O)c1ccc2c(c1)CCN2C(=O)C1CCC1 (centres undefined) was read as PostGolgi ctrl 68*, CYP2C9 inhib 52*, CYP2C19 act 0.7, PostGolgi yeast 1, CYP2C9 activ 0.5 and CYP2C19 inh 28.
CCOc1ccc(N(CC(=O)NC2CCCC(C)C2C)S(=O)(=O)c2c(C)noc2C)cc1 (centres undefined) was read as PostGolgi ctrl 11, CYP2C9 inhib 18, CYP2C19 act 0.9, PostGolgi yeast -5, CYP2C9 activ 0.8 and CYP2C19 inh 6.
`COc1cccc(-c2nc(N3CCCCC3C)c3ccccc3n2)c1O` (centres undefined) gave PostGolgi ctrl 75*, CYP2C9 inhib 84*, CYP2C19 act 0.8, PostGolgi yeast 18, CYP2C9 activ 0.2 and CYP2C19 inh 24.
`O=C(O)C1CC(=O)N(Cc2cccs2)C1` (centres undefined) gave PostGolgi ctrl 11, CYP2C9 inhib -17, CYP2C19 act 1.2, PostGolgi yeast -3, CYP2C9 activ 1.2 and CYP2C19 inh -23.
`O=C(CN(c1ccc(Cl)c(Cl)c1)S(=O)(=O)c1ccccc1)N1CCc2ccccc2C1` gave PostGolgi ctrl 29, CYP2C9 inhib 50*, CYP2C19 act 0.1, PostGolgi yeast 5, CYP2C9 activ 0.5 and CYP2C19 inh 89*.
CC(=O)c1cccc(NC(=O)COc2ccccc2)c1 was read as PostGolgi ctrl 16, CYP2C9 inhib 57*, CYP2C19 act 0.3, PostGolgi yeast 5, CYP2C9 activ 0.4 and CYP2C19 inh 74*.
For CCOC(=O)CSc1nc(-c2ccccc2)nc2c1oc1ccccc12 the results were PostGolgi ctrl -1, CYP2C9 inhib -6, CYP2C19 act 1.1, PostGolgi yeast 4, CYP2C9 activ 1.1 and CYP2C19 inh -15.
Screening CN(C)c1ccc(NC(=O)CN2CCC(C(=O)c3ccc(F)cc3)CC2)cc1 returned PostGolgi ctrl 2, CYP2C9 inhib 2, CYP2C19 act 1.1, PostGolgi yeast -6, CYP2C9 activ 1 and CYP2C19 inh -9.
Screening COC(=O)c1cc(NC(=O)c2nccnc2C(=O)O)cc(C(=O)OC)c1 returned PostGolgi ctrl 26, CYP2C9 inhib 2, CYP2C19 act 1.2, PostGolgi yeast -5, CYP2C9 activ 1 and CYP2C19 inh -19.
Screening O=S(=O)(NCCSc1ccccc1)c1ccc(F)cc1 returned PostGolgi ctrl 19, CYP2C9 inhib 13, CYP2C19 act 0.6, PostGolgi yeast 8, CYP2C9 activ 0.9 and CYP2C19 inh 40.
For COc1ccccc1C1C(C(N)=O)=C(C)Nc2ncnn21 (centres undefined) the results were PostGolgi ctrl 10, CYP2C9 inhib -38, CYP2C19 act 1.2, PostGolgi yeast 12, CYP2C9 activ 1.4 and CYP2C19 inh -22.
Screening Cc1ccc(NC(=O)c2cc(S(=O)(=O)c3ccccc3)ccc2Cl)cc1 returned PostGolgi ctrl 16, CYP2C9 inhib 73*, CYP2C19 act 0.6, PostGolgi yeast -4, CYP2C9 activ 0.3 and CYP2C19 inh 36.
`CSc1cccc(NC(=O)c2ccccc2N(C)S(C)(=O)=O)c1` gave PostGolgi ctrl 5, CYP2C9 inhib 1, CYP2C19 act 0.6, PostGolgi yeast -1, CYP2C9 activ 1 and CYP2C19 inh 39.
